Measured values taken from PubChem BioAssay AID720513 (Broad Institute, 2013).
Screen size: about 2,100 compounds; about 480 (23%) were called active. Roughly 5% stayed inconclusive and do not appear here. These entries were drawn from the full list. Potency and affinity values are given separately. A number with no mark means an inactive call.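 How the source made its calls: active means fitted curve reaches 40% activation at or below the top valid concentration, in every replicate test; inconclusive means replicate tests disagree on the call; inactive means the rest, including activity in the opposite direction.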

experiment: PGC1a acetylation increase, cellular AlphaLISA – cell-based, cherry-picked samples, set 6, dose response (AID 720513); conditions: U2OS PGC1a acetylation AlphaLISA, overnight, 0 = neutral, -100 = inhibitor control; series mostly up to 19.5 µM; activation (acetylation increase): at the top concentration;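 further: cells made to overexpress flag tagged PGC1a plus GCN5 acetyltransferase by viral infection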

SMILES | activation (acetylation increase)
O=S(=O)(N[C@@H]1CC[C@@H](CCNS(=O)(=O)c2ccccc2Cl)O[C@H]1CO)c1ccccc1 | 15%
C[C@@H]1CN([C@@H](C)CO)S(=O)(=O)c2ccc(-c3ccc(C#N)cc3)cc2O[C@H]1CN(C)C(=O)CN(C)C | -16.6%
CC(C)C#Cc1cnc2c(c1)C(=O)N([C@@H](C)CO)C[C@@H](C)[C@@H](CN(C)C(=O)CN1CCOCC1)O2 | 31%
CCCN(CC)c1ncnc2[nH]ncc12 | -16.1%
CCCOC1CCCN(C(=O)c2cc(Cl)c(Cl)cc2C(=O)O)C1 (centres undefined) | 5.2%
COc1ccc(-n2nc(C#N)c(Cl)cc2=O)cc1 | -97.3%
C[C@H](CO)N1C[C@H](C)[C@H](CN(C)Cc2ccc(Oc3ccccc3)cc2)Oc2c(NC(=O)Nc3ccc4c(c3)OCO4)cccc2C1=O | -63.5%
Cc1ccc(N2C(=O)c3ccccc3NC2C(C)Cc2ccc3c(c2)OCO3)cc1 (centres undefined) | 11.5%
Cc1ccc(S(=O)(=O)N(C)C[C@@H]2OCCCC[C@H](C)Oc3ccc(NS(C)(=O)=O)cc3C(=O)N([C@@H](C)CO)C[C@@H]2C)cc1 | 30.4%
Cc1nc2ccccc2n2c(O)c(CC(=O)O)cc12 | 27.1%
Cc1ccc(S(=O)(=O)N(C)C[C@H]2OCCCC[C@H](C)Oc3ccc(N(C)C)cc3C(=O)N([C@H](C)CO)C[C@@H]2C)cc1 | 26.9%
C(=C\c1ccccc1)/CN1CCN(C(c2ccnc3ccccc23)c2nnnn2C2CCCCC2)CC1 (centres undefined) | -15.6%
COc1cccc(CNC(=O)CCC2CCCN(Cc3ccc(OC(F)F)cc3)C2)c1 (centres undefined) | 36.4%
COc1ccc(C[C@@H]2OC3(C=CC(=O)C=C3)O[C@H]2Cc2ccc(OC)cc2)cc1 | -102%
CC(=O)N(CCC(Cc1ccccc1)c1ccc2c(c1)OCO2)Cc1ccccc1F (centres undefined) | 28.5%
O=C(CN1CCOCC1)N[C@H]1CC[C@H](CCNC(=O)Nc2cc(F)ccc2F)O[C@H]1CO | -4.65%
Cn1c(C(C#N)C(=O)c2sc3ccccc3c2Cl)nc2ccccc21 (centres undefined) | 4.54%
CN1CCN(c2ccc([N+](=O)[O-])cc2C(=O)Nc2ccccc2)CC1 | 14.4%
CC1CCCN(C(=O)Cc2ccc(F)cc2)C1 (centres undefined) | -34.7%
CC(c1ccccc1)C1CC(=O)N(c2ccc([N+](=O)[O-])cc2)C1=O (centres undefined) | 11.3%
CCC(=O)N1CCN(c2ccc(Cl)cc2NC(=O)c2ccc([N+](=O)[O-])o2)CC1 | 3.87%
Cc1cccc(N2CCN(CC3CCCCC3)CC2)c1C | 16.9% [at 10 µM]
Cc1ccc(N2CCN(CC(O)COC3CCCCC3)CC2)cc1 (centres undefined) | 29.2%
CC(C)C(NC(=O)c1ccc(C(C)(C)C)cc1)C(=O)O (centres undefined) | 43%

SMILES | activation (acetylation increase)
C[C@@H]1CCCCO[C@H](CN(C)C(=O)NC2CCCCC2)[C@@H](C)CN([C@@H](C)CO)C(=O)c2cc(NC(=O)NC3CCCCC3)ccc2O1 | -13.8%
N#Cc1c(-c2ccccc2)c(-c2ccccc2)nn(CC(=O)NNC(=O)Nc2ccc(Cl)cc2)c1=O | 6.86%
O=C(c1nc2nc(-c3ccccc3)cc(C(F)(F)F)n2n1)N1CCCCC1 | -6.13%
CC[C@H](C)[C@H](NC(=O)c1ccc(Cl)cc1)C(=O)OCC(=O)c1ccc2c(c1)NC(=O)CO2 | -58.8%
OCC1(Cc2ccc(F)cc2F)CCCN(Cc2ccc(Cl)cc2)C1 (centres undefined) | 21.8%
COc1cccc(CN2CCC(CO)(CC3CCCCO3)CC2)c1 (centres undefined) | 10.6%
N#Cc1cccc(-c2ccc(C3[C@@H]4CN(Cc5ccccc5F)C[C@H]3N4)cc2)c1 (some centres undefined) | -96.5% [at 21 µM]
COc1cccc(C2c3[nH]c4ccccc4c3CCN2Cc2cnc(C)s2)c1OC (centres undefined) | 14.4%
CCc1nccn1S(=O)(=O)c1cc(C)c(OC)cc1C | 19%
COc1ccc(NC(=O)N[C@H]2CC[C@@H](CCn3cc(-c4ccccc4F)nn3)O[C@H]2CO)cc1 | 7.45%
Cc1cc(=O)[nH]c(SCC(=O)N2CCc3ccccc3C2)n1 | -6.79%
CN(C)S(=O)(=O)c1cc(NC(=O)CN2CCc3ccccc32)ccc1Cl | 21.9%
CCOC(=O)c1cnn(-c2ccccc2)c1-n1cccc1C(=O)C(=O)Nc1ccc(F)cc1 | 22.3%
CC(C(=O)N1CCc2ccccc2C1)N(c1ccccc1)S(C)(=O)=O (centres undefined) | -5.83%
CCOC(=O)c1ccc(NC(=O)CCS(=O)(=O)c2ccc(Br)s2)cc1 | 16.1%
CCOCCCNC(=O)C1CCN(C(=O)Nc2ccc(C)cc2)CC1 | 8.6%
CC(C)Oc1ccc2nnnn2n1 | -8.35%
CCCSCC(=O)Nc1ncc2c(n1)-c1ccccc1CC2 | -13.2%
C[C@H]1CN([C@@H](C)CO)S(=O)(=O)c2ccc(C#CC3CCCCC3)cc2O[C@@H]1CN(C)Cc1cccnc1 | -61.9%
CCc1nc(SCC(=O)N2c3ccccc3Sc3ccccc32)c2ccccc2n1 | -8.97%
O=C(c1ccco1)N1CCN(C(=O)N2c3ccccc3Sc3ccccc32)CC1 | 7.72%
O=c1[nH]c2ccccc2nc1/C=C/c1ccc(O)cc1 | 33.7% [at 10 µM]
C[C@H]1CN([C@@H](C)CO)C(=O)c2cccc(NC(=O)Nc3ccc(F)cc3)c2O[C@@H]1CN(C)S(=O)(=O)c1cn(C)cn1 | -10.4%
C[C@H](NS(=O)(=O)c1ccc2c(c1)OCCCO2)C(=O)N1CCN(Cc2ccccc2)CC1 | -16.9%

SMILES | activation (acetylation increase)
COc1ccc2c(-c3ccccc3)cc(=O)[nH]c2c1 | 5.67%
O=C(c1cc(-c2ccccc2)nc2ccccc12)N1N=C(C(F)F)CC1(O)C(F)F (centres undefined) | -4.21%
C=CCn1c(SCC(=O)Nc2ccc(C(=O)O)cc2)nnc1-c1cccnc1 | -17.5%
COc1ccc(NC(=O)N[C@@H]2C=C[C@@H](CC(=O)NCc3ccccn3)O[C@@H]2CO)cc1 | 8.22%
COc1ccc(C2(NC(C)=O)CCN(C(=O)CCC(=O)O)CC2)cc1 | 0.064%
CCN(C(=O)C1CC1)C1CCS(=O)(=O)C1 (centres undefined) | -3.69%
CN(c1ncnc(N)c1[N+](=O)[O-])C1CCS(=O)(=O)C1 (centres undefined) | -8.48%
COCC(=O)Nc1ccc2c(c1)OC[C@@H](C)N(C(=O)c1ccccn1)C[C@@H](C)[C@@H](OC)CN(C)C2=O | 16.6%
CC1CCCCC1NC(=O)C1CCN(S(=O)(=O)N2CCOCC2)CC1 (centres undefined) | 27.5%
C[C@H](CO)N1C[C@H](C)[C@@H](CN(C)CC2CC2)Oc2cc(-c3cccnc3)ccc2S1(=O)=O | -23.9%
CCSc1nnc(NC(=O)CSC2=NCCS2)s1 | 1.43%
COc1cccc(N2C(=O)CC(N3CCC(c4nc5ccccc5[nH]4)CC3)C2=O)c1 (centres undefined) | -0.89%
O=C(Cc1ccncc1)NCC[C@H]1CC[C@@H](NC(=O)C2CC2)[C@H](CO)O1 | -0.064% [at 21 µM]
CCOC(=O)C1=C(CNCc2ccc(C)cc2)NC(=O)NC1c1cc(C)ccc1C (centres undefined) | -10.4%
CCN(CC)S(=O)(=O)c1cccc(-c2nnc(SCc3ncc(-c4ccccc4)o3)n2C)c1 | 13.4%
NC(=O)NC(=O)Nc1ccccc1Cl | 9.99%
Cc1nc2ccc(C(=O)Nc3ccccc3Cl)cc2s1 | 17%
CCN(CC)C(=O)[C@H]1CC(CC(=O)NCc2cccc(C(F)(F)F)c2)C(=O)N2CCc3c([nH]c4ccccc34)[C@]12C (some centres undefined) | -31.4%
CC(=O)Nc1ccc(S(=O)(=O)N2CCN(c3ccccn3)CC2)cc1 | -5.59%
O=C(CCNC(=O)C1CCN(S(=O)(=O)c2ccc(F)cc2)CC1)NCc1ccccc1Cl | -1.53%
N#Cc1cc2c(=O)n3ccccc3nc2n(Cc2cccnc2)c1=O | 5.98%
O=C1C2C3CCC(C3)C2C(=O)N1CNc1ccc(F)cc1 (centres undefined) | -2.1%
O=c1cc(CSc2ccccn2)[nH]c(=O)[nH]1 | -18.7%
Cc1nc2[nH]c(=O)c3c(n2n1)NC1=C(C(=O)CC(C)(C)C1)C3c1ccccc1 (centres undefined) | 14.3% [at 10 µM]

SMILES | activation (acetylation increase)
O=[N+]([O-])c1ccc(Oc2cccc(F)c2)c2ccncc12 | -24.5%
Cc1cccc(S(=O)(=O)N(C)C[C@@H]2OCc3cn(nn3)CCCC(=O)N([C@@H](C)CO)C[C@H]2C)c1 | -2.84%
O=C(NC1CCCN(Cc2ccc(Cl)cc2)C1)c1ccccc1C(F)(F)F (centres undefined) | 19.9%
O=C(OCn1ncc(Cl)c(Cl)c1=O)c1ccc(C(F)(F)F)cc1 | -30.8%
CCc1nc(N)nc(N)c1-c1ccc(Cl)cc1 | -18.4%
CCOC(=O)C1CCN(C2=NC(=O)/C(=C/c3ccc(O)cc3)S2)CC1 | -3.08%
Cc1cccc2cc(CN(Cc3nnnn3Cc3ccco3)C3CCCC3)c3nnnn3c12 | 6.98%
COc1cccc2c1C(CO)N1C(C#N)C3CC(C(=O)O)C(C1C2)N3C (centres undefined) | -55.3%
Cc1cccc(-n2c(CNC(=O)c3cccc([N+](=O)[O-])c3C)n[nH]c2=S)c1 | 15.6%
COc1cccc(N(CC(=O)N2CCN(Cc3ccccc3)CC2)S(C)(=O)=O)c1 | 23.1%
CCC(C)(C)n1nnnc1C(c1cccnc1)N1CCCC(C)C1 (centres undefined) | 3.35%
C[C@H](CO)N1C[C@H](C)[C@@H](CN(C)C(=O)C2CCCCC2)Oc2cc(C#Cc3ccncc3)ccc2S1(=O)=O | -89.9%
O=C(CNC(=O)c1sc2ccccc2c1Cl)NCc1ccccc1 | 8.91%
O=C(Nc1ccc2c(c1)C(=O)N(c1ccccc1)C2=O)c1cccs1 | -23.8%
COc1ccc(NC(=O)/C(Cl)=C(/Cl)S(=O)Cc2ccccc2)cn1 (centres undefined) | -114%
Cc1cccc(N(CC(=O)NC(C)(C)C)C(=O)CNC(=O)c2cccs2)c1 | 17%
CN(C)C(=O)C[C@@H]1C=C[C@@H](NS(=O)(=O)c2ccccc2)[C@@H](CO)O1 | -4.45%
CO[C@@H]1CN(C)C(=O)c2ccc(NC(=O)Nc3c(C)noc3C)cc2OC[C@H](C)N(CC2CC2)C[C@@H]1C | -2.51%
CCS(=O)(=O)c1ccc(O)c(NC(=O)COc2ccc(Br)cc2)c1 | 5.32%
O=C(CSc1nnnn1-c1ccc(F)cc1)NNC(=O)c1ccco1 | -9.31%
CC(=O)Nc1ccc(NC(=O)c2cc(=O)c3ccccc3o2)cc1 | -0.676%
Cc1cc(=O)[nH]c2c1c(C)nn2C1CCCC1 | -7.95%
